HepG2 tox: HepG2 cytotoxicity, counter-screen for TGF-b inhibitors; HepG2 CAGA-GFP viability, ATP luminescence, 18 h; Potency, µM (series often up to 46.1 µM), for the others: at the top dose activity change, negative = cytotoxicity, usual class: cytotoxic; actives 0.76% (n = 410,000); AID 588856
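CellTiter-Glo luminescence gave cytotoxicity after 18 hours at 37 degrees C. The cells were HepG2 CAGA-GFP in 1% FBS DMEM, stimulated with 500 pg/mL TGF-beta after compound addition. %Activity was normalised to no-cell wells (complete cell-killing) and DMSO (no toxicity), and curves were fitted and classified.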
S2 tox: viability counter-screen for ATXN expression inhibitors; S2 cells (HEK-293 line with an ATXN2-luciferase reporter) viability, CellTiter-Fluor protease fluorescence, 24 h; Potency, µM (highest dose often 56.7 µM), actives largely listed as cytotoxic; actives 0.49% (n = 400,000); AID 651635; also: nearly all actives have a fitted effect of over 40% in size
TGFb SMAD3 inh: inhibitors of TGF-b signaling | HepG2 CAGA-GFP TGF-b/SMAD3 reporter, GFP fluorescence, 18 h; TGF-beta stimulated, 500 pg/mL final | Potency, µM (top dose mostly 46.1 µM), for inactives: at the top dose activity, negative = inhibition, actives largely listed as inhibitors | actives 1.2% (n = 410,000) | AID 588855; also: % is scaled to controls: 0 for no effect and ±100 for the full control effect; nearly all actives have a fitted effect of over 65% in size
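GFP signal (ex488/em500-530) from TGF-beta-stimulated HEPG2 CAGA-GFP cells, 500 pg/mL final, 18 h at 37 degrees C in DMEM plus 1% FBS, normalized to unstimulated and DMSO-stimulated controls.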
ATXN2 expr inh: inhibitors of ATXN2 expression; HEK-293 ATXN2-luciferase reporter, luminescence, 24 h; Potency, µM (top dose mostly 57 µM), without a hit: top-dose activity change, negative = inhibition, usual class: inhibitors; actives 0.72% (n = 360,000); AID 1745845; also: % is scaled to controls: 0 for no effect and ±100 for the full control effect; nearly all actives have a fitted effect of over 55% in size
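qHTS (up to 57 uM final) was run with 24 h compound exposure of reporter cells at 37 °C. Each well was multiplexed: SteadyGlo luminescence measured ATXN2-luciferase expression after a fluorogenic Gly-Phe-AFC viability readout (25 uM final).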
An asterisk follows results filed as active; i = inactive; ? = inconclusive; . = no result given; [ ] = remark or other dose. Rows were chosen to be rich in hits. Some 2.3% of all compounds tested hit in one or more screens of this group. Calls follow the shape of the dose curve; as a rule, active = well fitted curve in the direction sought with a large enough effect; inconclusive = small, poorly fitted or top-dose-only effect, or another doubt; inactive = no such curve, though single readings can be large; an effect the other way counts as inactive or inconclusive. Potency is read from the fitted curve at half-maximal effect.

SMILES | HepG2 tox | S2 tox | TGFb SMAD3 inh | ATXN2 expr inh
COc1cccc(C2(CC(=O)N3CCN(c4ccccc4O)CC3)CC(=O)N(C3CCCC3)C2=O)c1 (centres undefined) | . | i | . | .
CC(C)CC(N)c1csc(NC(=O)C(c2ccccc2)c2ccccc2)n1 (centres undefined) | 13µM* | ? | ? | ?
CCOC(=O)c1c(-c2ccccc2)oc2ccc(OCC(O)CN(C)C)cc12 (centres undefined) | 18µM* | ? | 14µM* | -36%
O=C(CN1C(=O)/C(=C/c2ccc(C(F)(F)F)cc2)Sc2ccccc21)NCCCN1CCOCC1 | -53% | i | ? | -20%
CC(O)(c1ccc(F)c(F)c1)c1nc(-c2ccc3ccccc3c2)cs1 (centres undefined) | -94% | i | ? | -35%
Cc1c(C(=O)NCC(C)(C)N2CCOCC2)cnn1-c1ncc2c(n1)-c1ccccc1CCC2 | . | i | . | .
CC[C@]1(c2ccccc2OC)ON(c2ccccc2C(F)(F)F)C1=O | 16µM* | . | 10µM* | ?
Nc1nnc(SCC(=O)Nc2cccc(S(=O)(=O)N3CCOCC3)c2)s1 | -20% | ? | ? | -3%
O=C(CN1C(=O)C2(SCC(=O)N2c2cccc(Cl)c2)c2ccccc21)NCCc1ccccc1 (centres undefined) | -20% | i | 11µM* | ?
O=C(NCc1ccccc1)C1Nc2ccc(OC(F)(F)F)cc2C2C=CCC12 (centres undefined) | -4% | i | ? | -16%
O=C(O)c1cccc(NS(=O)(=O)/C=C/c2ccccc2)c1 | 1% | i | -4% | 4%
CC(=O)N1c2ccc(S(=O)(=O)NCCC(=O)Nc3ccc(Br)c(C)c3)cc2CC1C (centres undefined) | -30% | ? | 11µM* | -35%
COC(=O)c1ccccc1-c1cc(C)cc2c1OC(CNC(=O)c1cc(C)n(C)n1)C2 (centres undefined) | . | i | . | .
CCc1ccc(OCC(O)CN2CCC(CN3C(=O)c4cccc5cccc(c45)C3=O)CC2)cc1 (centres undefined) | -8% | . | -14% | 25µM*
COc1ccc(/C=C/C(=O)c2ccc3c4c(cccc24)CC3)cc1OC | -56% | i | ? | 16µM*
Cc1cc(C)c(CN2CCN(C(=O)Cn3cnc(C(=O)Nc4ccc(C)c(C)c4)n3)CC2)c(C)c1 | -99% | ? | 16µM* | ?
COc1ccc(OC)c(-c2cc(Cl)c3c(c2)CC(CNC(=O)C(C)N2CCOCC2)O3)c1 (centres undefined) | . | i | . | .
Brc1ccc(C2C=Cc3ccccc32)cc1 (centres undefined) | 3% | . | 0% | .
O=C(NCC1CCC2(CCN(Cc3cccn3-c3ccc(Cl)cn3)CC2)O1)c1ccccc1 (centres undefined) | . | i | . | .
C/C(=N\Nc1ccccn1)c1ccc(N2CCOCC2)cc1 | -30% | i | -18% | 44%
COc1ccc(OC)c(C(=O)N2CCOc3ccc(C(C)(O)CN(C)C)cc3C2)c1 (centres undefined) | . | i | . | .
COc1ccc(-c2noc(CCCC(=O)O)n2)cc1 | -5% | i | -10% | 4µM*
Oc1c(CN2CCCCC2)cc(COCc2ccccc2)c2cccnc12 | -93% | ? | ? | 3.2µM*
CCOc1ccc(CCN2C(=O)C(=O)N([C@@H](Cc3ccccc3)CN3CCC[C@H]3CN3C(=O)C(=O)NC[C@@H]3Cc3ccccc3)C[C@@H]2Cc2ccccc2)cc1 | . | 28µM* | . | ?
CC(C)Oc1ccc(F)cc1-c1cc(C(=O)Nc2ccccc2)[nH]n1 | 4% | i | 3% | 19%
SMILES | HepG2 tox | S2 tox | TGFb SMAD3 inh | ATXN2 expr inh
Cc1cccc(-n2ncc(C(=O)NCc3ccc4c(c3)OCO4)c2C2CCN(C(=O)OC(C)(C)C)CC2)c1 | -7% | . | -25% | .
CC1(C)CC(=O)C(C(C2=C(O)CC(C)(C)CC2=O)c2ccc(Br)s2)C(=O)C1 (centres undefined) | -3% | ? | 10µM* | ?
CC(=O)Nc1ccccc1-c1nc(CNC(=O)c2cccc(-n3cccn3)c2)c(C)o1 | . | i | . | .
Cc1cccc(CS(=O)(=O)c2nnc([C@H](Cc3ccccc3)NC(=O)OC(C)(C)C)o2)c1 | -101% | 8.9µM* | ? | 7.9µM*
O=c1c2cc(NC(=S)NCCCN3CCC(Cc4ccccc4)CC3)ccc2nc2n1CCCCC2 | 16µM* | i | ? | -12%[11.3 µM]
CN(C)CCNC(=O)c1cccc(-c2cnc3c(NC=O)cc(-c4ccc(F)cc4)cn23)c1 | 11µM* | . | ? | 0%
Cc1ccc(C)c(N2CCN(C(=O)C3CCCN(c4ncnc5c4nc4n5CCCCC4)C3)CC2)c1 (centres undefined) | -45% | ? | 18µM* | ?
O=C1c2cccc3cccc(c23)C(=O)N1CCN1CCN(CC(O)COCc2ccc(Cl)cc2)CC1 (centres undefined) | 13µM* | ? | 14µM* | ?
O=C(O)c1cccc(NC(=O)c2cccc(NC(=O)C3CCCO3)c2)c1 (centres undefined) | 0% | i | -18% | 8.9µM*
CC(=O)N[C@@H]1[C@H](O[C@@H]2c3ccc(c(Cl)c3)Oc3cc4cc(c3O[C@H]3O[C@H](CO)[C@@H](O)[C@H](O)[C@H]3NC(=O)CCCCCCCC(C)C)Oc3ccc(cc3Cl)C[C@H]3NC(=O)[C@H](N)c5ccc(O)c(c5)Oc5cc(O)cc(c5)[C@H](NC3=O)C(=O)N[C@H]4C(=O)N[C@H]3C(=O)N[C@@H]2C(=O)N[C@@H](C(=O)O)c2cc(O)cc(O[C@H]4O[C@H](CO)[C@@H](O)[C@H](O)[C@H]4O)c2-c2cc3ccc2O)O[C@H](CO)[C@@H](O)[C@@H]1O | . | . | . | -3%
O=C(COc1ccccc1)Nc1cccc(-c2nc3cc4ccccc4cc3[nH]2)c1 | 10µM* | ? | ? | -20%
C=CCc1cccc(/C=N/NC(=O)CNc2ccccc2)c1O | -51% | ? | ? | 18µM*
COc1ccc(C(=O)CCS(=O)(=O)c2ccc(C)cc2)cc1 | 7.1µM* | i | ? | 6%
COc1ccc(CN2CCC(n3cc(C(=O)N4CCCCC4)nn3)CC2)c(OC)c1 | . | i | . | .
CCC(C)Nc1nc(-c2c[nH]c3ccccc23)cs1 (centres undefined) | -59% | ? | 13µM* | -11%
Cc1ccc(C2=NN(CC(=O)NCCc3ccc(Cl)cc3)C(=O)CC2)cc1 | -31% | . | 11µM* | .
COc1ccc(-n2c(CNC(=O)c3ccccc3C(F)(F)F)nnc2SC)cc1 | . | i | . | .
COc1ccc(C(=O)/C(=C/O)N=Nc2ccc(F)cc2)cc1 | -38% | 22µM* | ? | ?
Cc1ccc(Cn2c(SCc3ccc(C(=O)NCCc4ccccc4)cc3)nc3ccncc32)cc1 | -25% | . | ? | .
Fc1ccc(/C=C/c2nccc3ccccc23)cc1 | -23% | . | -9% | .
CCCN(C(=O)CCl)C1=CCCCC1 | -18% | . | -1% | 8.4µM*
Cc1ccc2c(c1)N(C(=O)N1CCC(C(=O)NCc3ccccc3F)CC1)CC(C)O2 (centres undefined) | -48% | . | 13µM* | .

Compound activity (PubChem BioAssay)
